The source made the active and inactive calls. The calls were made as follows: active = hit-call score of the fitted dose curve at least 0.9, where 1 is the maximum; inactive = score below 0.9.
Key:
[1] = read-out: Macrophage colony-stimulating factor (MCSF), CSF1 (gene 1435); test: BSK_hDFCGF_MCSF: BioMAP Diversity Plus: hDFCGF Assay for Macrophage colony-stimulating factor (MCSF) Biomarker Activity (AID 2283060); conditions: primary human foreskin fibroblasts; actives raise or lower the signal
Method in brief: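 M-CSF levels, determined by ELISA, are taken at 24 h after dosing human skin fibroblasts. Responses in either direction are fitted with DMSO serving as the baseline.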

[2] = BSK_hDFCGF_SRB: Viability Assessment in the BioMAP Diversity Plus: hDFCGF Assay (AID 2283061); conditions: primary human foreskin fibroblasts;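 also: cells exposed to compound for 24 h before the read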
Method in brief: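 Cells were dosed with test chemical, cultured 24 h, fixed with 10% TCA, then stained with 0.1% SRB and read at 560 nm. The fibroblasts were human foreskin primary cells, and DMSO served as baseline.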

[3] = read-out: TIMP metallopeptidase inhibitor 1 (TIMP1), TIMP1 (gene 7076); test: BSK_hDFCGF_TIMP1: BioMAP Diversity Plus: hDFCGF Assay for TIMP metallopeptidase inhibitor 1 (TIMP1) Biomarker Activity (AID 2283062); conditions: primary human foreskin fibroblasts; actives raise or lower the signal
Method in brief: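 Fibroblasts from human foreskin are treated with test chemical and harvested at 24 h. TIMP-1 is quantified by ELISA, and gain or loss of signal is scored against DMSO.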

[4] = read-out: Monokine induced gamma interferon (MIG), CXCL9 (gene 4283); test: BSK_hDFCGF_MIG: BioMAP Diversity Plus: hDFCGF Assay for Monokine induced gamma interferon (MIG) Biomarker Activity (AID 2283063); conditions: primary human foreskin fibroblasts; actives raise or lower the signal
Method in brief: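 MIG signal, determined by ELISA, reflects 24 h chemical exposure of human skin primary fibroblasts. DMSO serves as negative control and baseline.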

[5] = read-out: Matrix Metallopeptidase 1 (MMP1), MMP1 (gene 4312); test: BSK_hDFCGF_MMP1: BioMAP Diversity Plus: hDFCGF Assay for Matrix Metallopeptidase 1 (MMP1) Biomarker Activity (AID 2283064); conditions: primary human foreskin fibroblasts; actives raise or lower the signal
Method in brief: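 Primary human foreskin fibroblasts in the hDFCGF system were dosed with test chemical, and MMP1 was measured by ELISA 24 h later. Values come from bidirectional curve fitting against the DMSO baseline.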

[6] = read-out: Vascular cell adhesion molecule 1 (VCAM1), VCAM1 (gene 7412); test: BSK_hDFCGF_VCAM1: BioMAP Diversity Plus: hDFCGF Assay for Vascular cell adhesion molecule 1 (VCAM1) Biomarker Activity (AID 2283065); conditions: primary human foreskin fibroblasts; actives raise or lower the signal;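 as to AC50: VCAM-1 protein level quantified by ELISA after 24 h chemical exposure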
Method in brief: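 Cells are dosed, cultured for 24 h, then VCAM-1 is quantified by ELISA; signal increases and decreases are both fitted relative to DMSO.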

[7] = read-out: Plasminogen activator inhibitor-1 (PAI1), SERPINE1 (gene 5054); test: BSK_hDFCGF_PAI1: BioMAP Diversity Plus: hDFCGF Assay for Plasminogen activator inhibitor-1 (PAI1) Biomarker Activity (AID 2283066); conditions: primary human foreskin fibroblasts; actives raise or lower the signal
Method in brief: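 Human foreskin fibroblasts in the hDFCGF system were dosed with compound for 24 h; PAI-1 was quantified by ELISA. Bidirectional curve fitting used DMSO as negative control and baseline.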

[8] = read-out: Interferon-gamma inducible Protein 10 (IP10), CXCL10 (gene 3627); test: BSK_KF3CT_IP10: BioMAP Diversity Plus: KF3CT Assay for Interferon-gamma inducible Protein 10 (IP10) Biomarker Activity (AID 2283068); conditions: primary human keratinocytes with fibroblasts; actives raise or lower the signal
Method in brief: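 ELISA read-out of IP-10 after 24 h chemical dosing of human skin primary co-culture (keratinocytes, foreskin fibroblasts). Gain or loss of signal relative to DMSO, bidirectional curve fit.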

[9] = BSK_KF3CT_SRB: Viability Assessment in the BioMAP Diversity Plus: KF3CT Assay (AID 2283069); conditions: primary human keratinocytes with fibroblasts
Method in brief: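 Human primary keratinocyte plus foreskin fibroblast co-culture exposed to chemicals for 24 h. Total protein measured by 0.1% sulforhodamine B staining after 10% TCA fixation, read at 560 nm; bidirectional fitting versus DMSO baseline.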

[10] = read-out: Interleukin-1 alpha (IL1a), IL1A (gene 3552); test: BSK_KF3CT_IL1a: BioMAP Diversity Plus: KF3CT Assay for Interleukin-1 alpha (IL1a) Biomarker Activity (AID 2283070); conditions: primary human keratinocytes with fibroblasts; actives raise or lower the signal
Method in brief: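 Human keratinocyte plus foreskin fibroblast primary co-culture, sampled 24 h after chemical dosing. IL-1a measured by ELISA; responses fitted bidirectionally against DMSO baseline (negative control), so gain or loss of signal both count.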

[11] = read-out: TIMP metallopeptidase inhibitor 2 (TIMP2), TIMP2 (gene 7077); test: BSK_KF3CT_TIMP2: BioMAP Diversity Plus: KF3CT Assay for TIMP metallopeptidase inhibitor 2 (TIMP2) Biomarker Activity (AID 2283071); conditions: primary human keratinocytes with fibroblasts; actives raise or lower the signal
Method in brief: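 Human primary keratinocyte/foreskin fibroblast co-culture dosed with chemical and sampled at 24 h. TIMP-2 levels quantified by ELISA; bidirectional fitting against DMSO negative control as baseline.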

[12] = read-out: Transforming growth factor beta 1 (TGFb1), TGFB1 (gene 7040); test: BSK_KF3CT_TGFb1: BioMAP Diversity Plus: KF3CT Assay for Transforming growth factor beta 1 (TGFb1) Biomarker Activity (AID 2283072); conditions: primary human keratinocytes with fibroblasts; actives raise or lower the signal
Method in brief: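 Human keratinocyte plus foreskin fibroblast primary co-culture, dosed with chemical for 24 h. TGF-b1 quantified by ELISA. Activity fitted bidirectionally against DMSO negative control as baseline.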

[13] = read-out: C-C motif chemokine 2 (Homo sapiens) (UniProt P13500); test: BSK_KF3CT_MCP1: BioMAP Diversity Plus: KF3CT Assay for Monocyte Chemoattractant Protein 1 (MCP1/CCL2) Biomarker Activity (AID 2283073); conditions: primary human keratinocytes with fibroblasts; actives raise or lower the signal
Method in brief: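 Keratinocytes and foreskin fibroblasts were co-cultured, dosed with chemical, and sampled 24 h later. MCP-1 was quantified by ELISA, and the endpoint was analyzed with bidirectional fitting using DMSO as negative control.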

[14] = read-out: Matrix Metallopeptidase 9 (MMP9), MMP9 (gene 4318); test: BSK_KF3CT_MMP9: BioMAP Diversity Plus: KF3CT Assay for Matrix Metallopeptidase 9 (MMP9) Biomarker Activity (AID 2283074); conditions: primary human keratinocytes with fibroblasts; actives raise or lower the signal;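 as to AC50: MMP9 protein level quantified by ELISA in the co-culture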
Method in brief: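 Keratinocyte plus foreskin fibroblast human primary skin co-culture was dosed with chemical and MMP-9 was quantified by ELISA 24 h later. Bidirectional curve fitting used DMSO as negative control and activity baseline.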

[15] = read-out: urokinase plasminogen activator (uPA), PLAU (gene 5328); test: BSK_KF3CT_uPA: BioMAP Diversity Plus: KF3CT Assay for urokinase plasminogen activator (uPA) Biomarker Activity (AID 2283075); conditions: primary human keratinocytes with fibroblasts; actives raise or lower the signal
Method in brief: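 Human keratinocyte plus foreskin fibroblast primary co-culture exposed to chemical for 24 h. uPA levels were quantified by ELISA, and activity was fitted bidirectionally against a DMSO negative-control baseline.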

CD40, CD40 (gene 958) = test: BSK_LPS_CD40: BioMAP Diversity Plus: LPS Assay for CD40 Biomarker Activity (AID 2283076); conditions: primary human HUVEC with PBMC; actives raise or lower the signal
Method in brief: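 CD40 signal, measured by ELISA, is fitted in both directions relative to DMSO vehicle. The system is an LPS-driven human vascular primary co-culture of endothelial cells and PBMC, sampled 24 h after compound addition.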

[16] = read-out: E-selectin (Homo sapiens) (UniProt P16581); test: BSK_LPS_Eselectin: BioMAP Diversity Plus: LPS Assay for Eselectin Biomarker Activity (AID 2283077); conditions: primary human HUVEC with PBMC; actives raise or lower the signal
Method in brief: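 Signal of E-selectin, detected by ELISA, served as the endpoint; cells were umbilical vein endothelium with PBMC, read 24 h after treatment. DMSO defined baseline, and both increases and decreases were fitted.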

[17] = read-out: Interleukin-8 (IL8), CXCL8 (gene 3576); test: BSK_LPS_IL8: BioMAP Diversity Plus: LPS Assay for Interleukin-8 (IL8) Biomarker Activity (AID 2283078); conditions: primary human HUVEC with PBMC; actives raise or lower the signal
Method in brief: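 Endothelial cells and PBMC from human donors are co-cultured, treated with chemicals and LPS, then assayed for IL-8 by ELISA after 24 h. Parallel SRB staining (0.1% SRB after 10% TCA fixation, 560 nm) flags cytotoxicity.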

[18] = BSK_LPS_SRB: Viability Assessment in the BioMAP Diversity Plus: LPS Assay (AID 2283079); conditions: primary human HUVEC with PBMC;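 also: total protein by sulforhodamine B absorbance as a cytotoxicity measure; measured one day after compound addition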
Method in brief: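 Overt cytotoxicity was gauged by sulforhodamine B total-protein staining in a primary human vascular endothelial and mononuclear cell co-culture 24 h post-dosing. Activity was fitted in both directions relative to DMSO.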

[19] = read-out: Intercellular Adhesion Molecule 1 (ICAM1), ICAM1 (gene 3383); test: BSK_KF3CT_ICAM1: BioMAP Diversity Plus: KF3CT Assay for Intercellular Adhesion Molecule 1 (ICAM1) Biomarker Activity (AID 2283067); conditions: primary human keratinocytes with fibroblasts; actives raise or lower the signal
Method in brief: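 Dose the keratinocyte/fibroblast co-culture, wait 24 h, measure ICAM-1 by ELISA, then fit increases or decreases against DMSO. Cytotoxicity is checked in parallel cultures by SRB total-protein staining.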

Sequence of E-selectin (Homo sapiens) (P16581 whole entry, looked up): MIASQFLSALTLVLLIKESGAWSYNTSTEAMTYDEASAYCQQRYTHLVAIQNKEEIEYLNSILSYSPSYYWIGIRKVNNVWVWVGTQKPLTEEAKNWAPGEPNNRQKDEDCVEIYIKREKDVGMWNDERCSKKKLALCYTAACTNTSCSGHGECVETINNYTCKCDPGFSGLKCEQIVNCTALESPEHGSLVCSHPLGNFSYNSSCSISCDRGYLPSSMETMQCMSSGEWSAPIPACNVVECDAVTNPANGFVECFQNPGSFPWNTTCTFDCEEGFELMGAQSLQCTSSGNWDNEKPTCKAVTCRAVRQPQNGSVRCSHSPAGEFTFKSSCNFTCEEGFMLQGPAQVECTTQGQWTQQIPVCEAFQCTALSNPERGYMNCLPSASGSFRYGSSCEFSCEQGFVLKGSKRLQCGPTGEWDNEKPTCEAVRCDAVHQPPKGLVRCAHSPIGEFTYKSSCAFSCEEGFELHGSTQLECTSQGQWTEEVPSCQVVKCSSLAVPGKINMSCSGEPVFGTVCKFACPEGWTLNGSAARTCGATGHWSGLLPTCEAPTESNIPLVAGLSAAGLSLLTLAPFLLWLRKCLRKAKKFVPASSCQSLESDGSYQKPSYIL

Structure (SMILES): CSc1nnc(C(C)(C)C)c(=O)n1N
- outcome [1]: inactive
- outcome [2]: inactive
- AC50 [3]: 30.4 µM (active)
- outcome [4]: inactive
- outcome [5]: inactive
- outcome [6]: inactive
- outcome [7]: inactive
- outcome [8]: inactive
- outcome [9]: inactive
- outcome [10]: inactive
- outcome [11]: inactive
- outcome [12]: inactive
- outcome [13]: inactive
- outcome [14]: inactive
- outcome [15]: inactive
- outcome (CD40, CD40 (gene 958)): inactive
- outcome [16]: inactive
- outcome [17]: inactive
- outcome [18]: inactive

Structure (SMILES): CCOP(=O)(SC(C)CC)N1CCSC1=O (stereo unspecified)
- outcome [1]: inactive
- outcome [2]: inactive
- outcome [3]: inactive
- outcome [4]: inactive
- outcome [5]: inactive
- outcome [6]: inactive
- outcome [7]: inactive
- AC50 [8]: 0.704 µM (active)
- outcome [9]: inactive
- outcome [10]: inactive
- outcome [11]: inactive
- outcome [12]: inactive
- outcome [13]: inactive
- outcome [14]: inactive
- outcome [15]: inactive
- outcome (CD40, CD40 (gene 958)): inactive
- outcome [17]: inactive
- outcome [18]: inactive

Structure (SMILES): O=c1ccc(=O)[nH][nH]1
- outcome [1]: inactive
- outcome [2]: inactive
- outcome [3]: inactive
- outcome [4]: inactive
- outcome [5]: inactive
- outcome [6]: inactive
- outcome [7]: inactive
- outcome [8]: inactive
- outcome [9]: inactive
- outcome [10]: inactive
- outcome [11]: inactive
- outcome [12]: inactive
- outcome [13]: inactive
- outcome [14]: inactive
- outcome [15]: inactive
- outcome (CD40, CD40 (gene 958)): inactive
- outcome [17]: inactive
- outcome [18]: inactive

Structure (SMILES): C=C(C)[C@H]1Cc2c(ccc3c2O[C@@H]2COc4cc(OC)c(OC)cc4[C@@H]2C3=O)O1
- outcome [1]: inactive
- outcome [2]: inactive
- outcome [3]: inactive
- outcome [4]: inactive
- outcome [5]: inactive
- AC50 [6]: 7.69 µM (active)
- outcome [7]: inactive
- outcome [19]: inactive
- AC50 [8]: 31.8 µM (active)
- AC50 [9]: 3.97 µM (active)
- outcome [10]: inactive
- outcome [11]: inactive
- outcome [12]: inactive
- outcome [13]: inactive
- AC50 [14]: 16.7 µM (active)
- outcome [15]: inactive
- AC50 (CD40, CD40 (gene 958)): 6.01 µM (active)
- AC50 [16]: 20 µM (active)
- outcome [17]: inactive
- AC50 [18]: 10.9 µM (active)

Structure (SMILES): CCOP(=O)(OCC)Oc1cc(C)nc(C(C)C)n1
- AC50 [1]: 34.3 µM (active)
- outcome [2]: inactive
- AC50 [3]: 14.9 µM (active)
- outcome [4]: inactive
- AC50 [5]: 20 µM (active)
- outcome [6]: inactive
- AC50 [7]: 7.42 µM (active)
- outcome [8]: inactive
- outcome [9]: inactive
- outcome [10]: inactive
- AC50 [11]: 29.8 µM (active)
- outcome [12]: inactive
- AC50 [13]: 31.5 µM (active)
- AC50 [14]: 30.3 µM (active)
- AC50 [15]: 29.3 µM (active)
- AC50 (CD40, CD40 (gene 958)): 14.4 µM (active)
- outcome [17]: inactive
- outcome [18]: inactive

Structure (SMILES): C[N+]1(C)CCCCC1
- outcome [1]: inactive
- outcome [2]: inactive
- outcome [3]: inactive
- outcome [4]: inactive
- outcome [5]: inactive
- outcome [6]: inactive
- outcome [7]: inactive
- outcome [8]: inactive
- outcome [9]: inactive
- outcome [10]: inactive
- outcome [11]: inactive
- outcome [12]: inactive
- outcome [13]: inactive
- outcome [14]: inactive
- outcome [15]: inactive
- outcome (CD40, CD40 (gene 958)): inactive
- outcome [17]: inactive
- outcome [18]: inactive

— PubChem BioAssay (EPA / NIEHS)
